Screens deposited in PubChem by National Center for Advancing Translational Sciences (NCATS).
PTHR1 agonist: qHTS for PTHR1 Agonists: Primary Screen; Parathyroid hormone/parathyroid hormone-related peptide receptor (Homo sapiens), Q03431; HEK293 GP2 PTHR1 cells, GloSensor cAMP luminescence, 1 h; Potency, µM (highest dose often 115 µM), hits mostly activators; hit rate 0.075% among 410,000; note: nearly all actives have a fitted effect of over 55% in size
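HEK-293-derived GP2 cells expressing PTHR1 and a GloSensor cAMP reporter, 3,000/well, plated overnight, given luciferin plus IBMX (each 0.5 mM as added) for 1 h at 37 °C, then compound for 1 h at 37 °C. Luminescence was read after 15 min at room temperature.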
BRCA1 expr act: qHTS Assay to Identify Small Molecule Activators of BRCA1 Expression; MCF7-BRCA1-FFLuc reporter, luminescence, 48 h; response scale: scaled: vehicle 0%, 10 µM genistein 100%; hit rate 1.1% among 380,000; Potency, µM (top dose mostly 46.1 µM), hits mostly activators; note: nearly all actives have a fitted effect of over 80% in size
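Cells: MCF7-BRCA1-FFLuc, 2000/well. Exposure: 48 h, 37 °C, 5% CO2. Read: luminescence, 15 min post-substrate. Controls: genistein 10 microM (maximal activation), DMSO (neutral).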
B2AR arrestin: qHTS assay of beta-arrestin-biased ligands of beta2-adrenergic receptor; hit rate 0.02% among 330,000; Beta-2 adrenergic receptor (Homo sapiens), P07550; beta-arrestin recruitment to beta2AR, cell-based reporter; Potency, µM (top dose mostly 46.1 µM), usual class: activators; note: nearly all actives have a fitted effect of over 65% in size
RGS4 inh: Inhibitors of Regulator of G Protein Signaling (RGS) 4: qHTS; Regulator of G-protein signaling 4 (Homo sapiens), P49798; Transcreener GDP fluorescence polarization, RGS4-accelerated GTP hydrolysis; Potency, µM (top dose mostly 114 µM), hits mostly inhibitors; hit rate 0.039% among 390,000; AID 504845, 2011; note: nearly all actives have a fitted effect of over 75% in size
Target sequence (P49798 whole entry, looked up): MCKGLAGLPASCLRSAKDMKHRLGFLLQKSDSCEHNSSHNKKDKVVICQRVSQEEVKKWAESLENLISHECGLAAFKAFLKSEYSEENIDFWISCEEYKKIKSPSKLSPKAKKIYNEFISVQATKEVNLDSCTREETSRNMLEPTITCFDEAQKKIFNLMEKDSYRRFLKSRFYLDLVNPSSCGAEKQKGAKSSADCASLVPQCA
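MLSMR compounds (23 nl, pin-transferred) preincubated 10 min at room temperature with a 500nM (2x) first reagent, then RGS4 at 900nM (2x) plus Transcreener GDP mix added; fluorescence polarization (620/688 nm) read before and after 90 min at 30 °C.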
D3 antag: qHTS of D3 Dopamine Receptor Antagonist: qHTS; D3R cells, DiscoveRx beta-arrestin luminescence, antagonist mode; hits give low values; max response, negative = inhibition, %; hit rate 2.5% among 360,000; AID 652054, 2013; in the data active = max response below about -50%; inconclusive = no clear call, values can overlap the other calls
Target sequence (P35462 whole entry, looked up): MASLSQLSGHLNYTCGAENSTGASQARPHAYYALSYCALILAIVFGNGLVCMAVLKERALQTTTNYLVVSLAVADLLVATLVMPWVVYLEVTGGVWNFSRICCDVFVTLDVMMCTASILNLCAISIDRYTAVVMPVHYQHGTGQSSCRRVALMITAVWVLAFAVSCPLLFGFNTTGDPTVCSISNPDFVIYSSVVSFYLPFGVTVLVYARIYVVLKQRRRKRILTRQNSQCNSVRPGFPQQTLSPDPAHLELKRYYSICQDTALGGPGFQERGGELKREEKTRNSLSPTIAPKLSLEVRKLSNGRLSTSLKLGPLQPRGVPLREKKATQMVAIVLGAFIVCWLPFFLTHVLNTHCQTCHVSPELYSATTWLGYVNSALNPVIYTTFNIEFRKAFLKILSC
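Cells expressing the human receptor were seeded at 1500 cells/well, incubated overnight at 37 degrees C in 5% CO2, then exposed to library compounds with dopamine controls for 90 minutes at 37 degrees C before luminescent detection.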
D3 ag: qHTS of D3 Dopamine Receptor Agonist: qHTS; D(3) dopamine receptor (Homo sapiens), P35462; D3R DiscoveRx beta-arrestin cells, luminescence, 90 min; max activation, %; hit rate 0.58% among 410,000; in the data active = max activation above about 30%
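Agonist mode: compounds and dopamine controls were applied to plated cells for 90 min at 37 degrees C after an overnight attachment at 1500 cells/well. Luminescent read-out followed 30 - 60 minutes at room temperature with DiscoveRx detection reagent.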
Large screens that a line does not name were inactive; ! = a repeat was not active. Shown are actives, neighbours in structure and some others; about 3.7% of the full set was active somewhere. Unless noted, calls come from the whole dose curve; as a rule, active = well fitted curve in the direction sought with a large enough effect; inconclusive = small, poorly fitted or top-dose-only effect, or another doubt; inactive = no such curve, though single readings can be large; an effect the other way counts as inactive or inconclusive.

Nc1c(CC(=O)O)cccc1C(=O)c1ccccc1	D3 ag 42! (no result: PTHR1 agonist, BRCA1 expr act, B2AR arrestin, RGS4 inh, D3 antag)
CCc1ccc(C2C(C#N)=C(N)N(N(C)C)C3=C2C(=O)CCC3)cc1 (stereo not given)	none
C=C1SC(Nc2c(C)cccc2C)=NC12CCCCC2	none
Cc1ccc(Nc2nc(CSc3nnc(-c4ccccc4)n3C)cs2)cc1	BRCA1 expr act 3.5µM
CC(C)NCCCCOc1cccc(Br)c1	RGS4 inh inconclusive, D3 antag inconclusive
COc1cc(CN2CCN(c3ccccc3F)CC2)cc(OC)c1O	D3 antag inconclusive, D3 ag 43
COc1ccc(N/N=C(/N=Nc2nc(C)cc(=O)[nH]2)c2ccccc2)cc1	D3 antag -56.5
Cc1ccc(/C=N/NC(=O)CNC(=O)c2cccs2)cc1	none
O=C(Cn1c(C(=O)NCCCN2CCOCC2)cc2sccc21)c1ccccc1	D3 antag inconclusive (no result: B2AR arrestin)
O=C(c1ccco1)N1CCC(c2nc3c(nnn3Cc3c(Cl)cccc3Cl)c(=O)[nH]2)CC1	none
Cc1cccc(C)c1N1CCN(CCn2c(=S)[nH]c3ccccc3c2=O)CC1	D3 antag -68.8
CCCC1(CCC)NC(=O)N(CC(=O)Nc2ccc(Cl)c(S(=O)(=O)N3CCOCC3)c2)C1=O	none
O=C(CN1CCN(Cc2ccccc2)CC1)N1CCCc2ccccc21	D3 antag -51.0
O=C(CN(Cc1ccccc1F)S(=O)(=O)c1ccc(Cl)cc1)NCCC1=CCCCC1	none
CCCOc1ccc(CNC(=O)c2ccc3c(c2)N(CC)CCS3)cc1	D3 antag -65
Cc1ccc(C(=O)Nc2ccc3c(c2)nc(CCNC(=O)c2ccco2)n3C)cc1	BRCA1 expr act 7.1µM
Cc1ccccc1NS(=O)(=O)c1ccc(OCC(=O)N2CCCCC2)cc1	PTHR1 agonist inconclusive, D3 ag 32
CCOc1ccc(-c2csc(NC(=O)CSC3=NC(=O)CN3C(C)=O)n2)c2ccccc12	none
NS(=O)(=O)c1ccc(O)c(NC(=O)c2ccc([N+](=O)[O-])cc2)c1	none
O=C(CN1CCN(Cc2ccc(Cl)cc2)CC1)N1CCc2ccccc21	D3 antag inconclusive
Cc1ccc(OCCn2c(Br)nc3c2c(=O)n(C)c(=O)n3C)cc1	D3 ag 35
CCCC[C@@H]1CNCCN1CCc1cccc2ccccc12	PTHR1 agonist inconclusive, D3 antag -53.3
O=C(Nc1ccc(Br)cc1)c1cnc[nH]1	BRCA1 expr act 13µM
Cc1c(C(=O)N2CCc3ccccc3C2)oc2ccc(Br)cc12	none
COC(=O)c1cccc(C(=O)Oc2cccc(Br)c2)n1	none
COc1ccc(-c2noc(Cc3cccs3)n2)cc1	BRCA1 expr act 13µM, D3 antag inconclusive
CCCc1cc(=O)n2[nH]c(-c3ccco3)nc2n1	D3 ag 43
C/C(=N\NC(=S)NCc1ccccc1)c1ccccc1	BRCA1 expr act inconclusive
O=C(OCc1nnc(-c2ccccc2)o1)c1ccc(CO)cc1	D3 antag -51
O=C(Nc1nnc(C2CCCC2)s1)C1CCC1	BRCA1 expr act 11µM
Cc1ccc(Nc2nc(N)nc(CSc3nc(C)cc(C)n3)n2)cc1	none (no result: B2AR arrestin)
CCc1ccc2[nH]c(=O)c(C(c3nnnn3CC3CCCO3)N3CCCc4ccccc43)cc2c1 (stereo not given)	D3 ag 38
Fc1ccc(NC(=S)N2CCN(c3ccccn3)CC2)cc1Cl	none (no result: B2AR arrestin)
CCCCCCc1cc2cc(S(=O)(=O)c3ccc(F)cc3)c(=O)oc2cc1O	D3 ag 49
CCOC(=O)c1c(NC(C)=O)sc2c1CCC(C=O)=C2Sc1ccccc1	D3 antag -58
Cc1ccc(OCC(O)Cn2c(=N)n(CCN3CCCCC3)c3ccccc32)cc1 (stereo not given)	D3 antag -63.1
CC1CCCN(C(=S)NCc2ccccc2)C1 (stereo not given)	none
O=C(CNC(=O)c1ccc(F)cc1)OCc1cc(=O)n2nc(C3CCCCC3)sc2n1	none (no result: B2AR arrestin, D3 antag)
C=CCc1cccc(C=Nc2cccn3cc(-c4ccccc4)nc23)c1O	BRCA1 expr act 11µM
c1ccc(OCCN2CCN(C(c3ccccc3)c3ccccc3)CC2)cc1	D3 antag -89
CCC(=O)CCC(=O)c1ccc2ccccc2c1	BRCA1 expr act 7.1µM
COc1ccc(C(CNC(=O)CNC(=O)c2cccc(C)c2)N2CCOCC2)cc1 (stereo not given)	none
O=C(O)C1CC=CCC1C(=O)N1CC=C(c2ccccc2)CC1 (stereo not given)	D3 antag -62
Clc1cc2nc[nH]c2cc1Cl	D3 ag 37
c1ccc(OCCN2CCNCC2)cc1	none (no result: B2AR arrestin)
CCCNc1nc(OCC(F)(F)F)nc(OCC(F)(F)F)n1	none
